PubChem BioAssay AID1259417 (TB Discovery Research, Infectious Disease Research Institute, 2018)
About 760 (69%) of roughly 1,100 compounds were called active. No rule for the calls is given here. The set was probably picked from earlier hits. The list shows a part of the results.

Assay: M. tuberculosis growth inhibition, HTS (AID 1259417);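 also: bacteria grown with compound for 5 days at 37 °C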
Conditions: stronger effect = higher value, concentration not given here
[1] = M. tuberculosis DsRed fluorescence growth inhibition
[2] = M. tuberculosis growth inhibition

Compound	inhibition [1]	inhibition [2] [%]
CC12CCC(C(=O)Nc3ccc(OC(F)(F)F)cc3)(CC1=O)C2(C)C (configuration not stated)	94.8% (active)	81.6
c1ccc(-c2nc(NCC3CCCO3)c3ccccc3n2)nc1 (configuration not stated)	95.4% (active)	94.9
Cc1ccc2nc(/C(C#N)=C/c3c[nH]c4ccc(Br)cc34)[nH]c2c1	19.3% (inactive)	22.8
COc1cccc(-n2nnnc2S(=O)(=O)Cc2ccccc2)c1	100% (active)	101
O=C(Nc1ccc2c(c1)OCCO2)c1cccc2nc3ccccc3nc12	97.2% (active)	96.7
Clc1ccc(Nc2nc(-c3ccccn3)cs2)nc1	101% (active)	101
CC(=O)Oc1cccc2ccc(C=Cc3ccc(F)cc3)nc12	86.6% (active)	89.9
CCOC(=O)c1c(NC(=O)c2cc(-n3cnnc3)ccc2Cl)sc2c1CCCC2	37.7% (active)	36.2
COC(=O)COc1ccc(NC(=O)COc2cccc(C)c2)cc1	68.1% (active)	90.9
O=C1NC(=NN=Cc2ccccc2O)SC1Cc1ccc(F)cc1 (configuration not stated)	99.2% (active)	98.8
CCOC(=O)c1c(CSc2ccccc2)n(-c2ccccc2)c2ccc(O)c(CN(C)C)c12	92.7% (active)	91.9
Cc1cccc(C(=O)N2N=C(c3ccc(Br)cc3)CC2(O)C(F)(F)F)c1 (configuration not stated)	12.2% (active)	41
CCOC(=O)COc1ccc2c(=O)cc(-c3ccccc3)oc2c1	89.6% (active)	95.3
O=C(c1ccco1)N(CCCn1ccnc1)c1nc2c(F)cccc2s1	91.1% (active)	97.4
COc1ccc(CNC(=O)c2c(C)nc3ccccn23)cc1	99.4% (active)	100
Cc1cc(C)nc(N=C(N)Nc2cc(Cl)ccc2Oc2ccccc2)n1	97.1% (active)	99.6
COC(=O)c1ccc(NC(=O)CC23CC4CC(CC(C4)C2)C3)cc1	5.38% (inactive)	-0.346
CCSc1ccc(C(=O)Nc2nnc(-c3ccco3)o2)cc1	83.8% (active)	91.8
COC(=O)COc1ccc(NC(=O)c2ccccc2I)cc1	61.7% (active)	81.3
O=C(CC(SCc1ccco1)c1cccc([N+](=O)[O-])c1)c1ccco1 (configuration not stated)	96.9% (active)	97.7
O=c1c2ccccc2nc(C=Cc2ccc([N+](=O)[O-])o2)n1-c1cccc(O)c1	6.18% (inactive)	-1.52
O=C(NCCSc1c[nH]c2ccccc12)c1cc2ccccc2oc1=O	20.8% (active)	42.8
Cc1cccc(NC(=O)c2cc(-c3cccs3)nc3ccccc23)n1	8.52% (inactive)	22.7
O=C(CC12CC3CC(CC(C3)C1)C2)Nc1ccc(F)c(Cl)c1	98.3% (active)	95.1
O=C(Nc1nnc(-c2ccc3c(c2)CCCC3)o1)c1ccc(Cl)s1	95.5% (active)	90.6
Cc1ccc(C)c(-c2nnc(NC(=O)C(C)C)o2)c1	67% (active)	78.6
